Compound activity deposited in PubChem by National Center for Advancing Translational Sciences (NCATS).
Most compounds without a hit are left out; they make up all but 5.3% or so of the library.
Tau fluor counter: counter-screen for tau fibril formation inhibitors | tau K18 P301L Alexa594 fluorescence, heparin fibrillization | Potency, µM (highest dose often 57.7 µM) | actives 0.93% (n = 280,000) | AID 1463; also: nearly all actives have a fitted effect of over 55% in size
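Human K18 P301L tau (15 uM unlabeled plus 0.24 uM Alexa 594-labeled, final) in 100 mM sodium acetate pH 7 was mixed with compound and 20 uM heparin and incubated 6 hr at 37 C.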
JMJD2E inh: JMJD2E (human) inhibition; actives 1.6% (n = 230,000); Potency, µM (highest dose often 57.1 µM), usual class: inhibitors; JMJD2E catalytic domain, FDH-coupled NADH fluorescence (FDH is formaldehyde dehydrogenase); also: nearly all actives have a fitted effect of over 50% in size
Tau ThT inhib: tau fibrillization inhibition (ThT binding). recombinant tau K18 P301L, heparin-induced fibrillization, ThT fluorescence. Potency, µM (highest dose often 57.4 µM), usual class: inhibitors. actives 2.1% (n = 270,000); also: nearly all actives have a fitted effect of over 55% in size
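ThT emission at 510 nm, taken 1 hr after adding 30 uM dye, quantifies aggregates formed when 20 uM heparin acts on human tau K18 P301L for 6 hr at 37 C.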
Tau fibril FP: inhibitors of human tau fibril formation; P10636; K18 P301L tau heparin fibrillization, Alexa594 FP, 6 h; Potency, µM (titrated, usually from 57.7 µM), usual class: inhibitors; actives 0.39% (n = 280,000); AID 1468; also: nearly all actives have a fitted effect of over 55% in size
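FP of Alexa 594-tau after heparin (20 uM) induction. Substrate: human K18 P301L, 15 uM unlabeled, 0.24 uM labeled. Buffer 100 mM sodium acetate pH 7. 6 hr, 37 C.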
Sfp inh: Sfp phosphopantetheinyl transferase inhibition; AID 1490; Potency, µM, most hits filed as inhibitors; actives 3.5% (n = 310,000); Q9F4F7; Biochemical Sfp PPTase activity, qHTS;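 also: the enzyme is Sfp with the accession as filed and its product quenches rhodamine fluorescence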
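With Hepes-Na pH 7.6 buffer containing 10 mM MgCl2, Sfp (15 nM) modified BHQ-2-YbbR (12.5 uM) using rhodamine-CoA (5 uM). Two reads 30 minutes apart at 525/598 nm yielded each well's rate.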
Coupling enz: inhibits coupling enzyme system, counter-screen for aldolase hits; actives 0.67% (n = 290,000); coupling enzyme system counterscreen, AmpLite Red fluorescence; activity change, negative = inhibition, % at 58.2 µM, hits read low; in the data active = activity change below about -30%
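Fluorescence at 525 nm excitation and 598 nm emission measured inhibition of the coupled detection system without aldolase. Compounds (at 57.5 uM final) were preincubated 10 min at room temperature with coupling enzyme reagent before a 20 min substrate/AmpLite Red step.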
Sfp PPTase conf: confirmation of Bacillus subtilis Sfp PPTase inhibitors; shares compounds with Sfp inh; actives 79% (n = 380); Sfp PPTase enzymatic assay, qHTS titration; Potency, µM (top dose mostly 114 µM), actives largely listed as inhibitors
Sfp gel assay: Inhibits B. subtilis Sfp phosphopantetheinylation; shares compounds with Sfp inh; AID 2707; actives 20% (n = 210); Potency, µM, actives largely listed as inhibitors; purified Sfp, gel-based phosphopantetheinylation read-out;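 active = potency below 100 µM; inconclusive = dose-dependent response but potency above 100 µM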;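 also: potency is an IC50 for inhibitors of Sfp transfer activity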
Casp1 catalase: counter-screen for redox active human caspase-1 inhibitors with catalase | shares compounds with Coupling enz | caspase-1 Ac-WEHD-AFC fluorescence rate, catalase buffer | Potency, µM (series often up to 57.5 µM), hits mostly inhibitors | 30 tested, under 10 active; active = well fitted inhibition curve with a large enough effect in the main read-out, with a control signal flat; inconclusive = small, poorly fitted or top-dose-only effect, or a change in a side signal; inactive = no such curve, though single readings can be large or run the other way
CASP1 inh CRC: blocks human caspase-1 activity in concentration-response; actives 20% (n = 60); purified caspase-1, fluorogenic substrate cleavage; Potency, µM (series often up to 57.5 µM), hits mostly inhibitors; shares compounds with Coupling enz; AID 896; active = well fitted inhibition curve with a large enough effect in the main read-out, with a control signal flat; inconclusive = small, poorly fitted or top-dose-only effect, or a change in a side signal; inactive = no such curve, though single readings can be large or run the other way
CASP7 inh CRC: blocks human caspase-7 activity in concentration-response. 60 tested, under 10 active. Potency, µM (doses to about 57.5 µM), hits mostly inhibitors. shares compounds with Coupling enz. recombinant caspase-7, fluorogenic substrate cleavage; active = well fitted inhibition curve with a large enough effect in the main read-out, with a control signal flat, not every such curve was filed as active; inconclusive = small, poorly fitted or top-dose-only effect, or a change in a side signal; inactive = no such curve, though single readings can be large or run the other way
CASP7 redox cys: caspase-7 inhibition with cysteine present. shares compounds with Coupling enz. caspase-7 enzyme with cysteine, fluorogenic substrate, redox counterscreen. Potency, µM (series often up to 57.5 µM), hits mostly inhibitors. 60 tested, under 10 active. AID 908; active = well fitted inhibition curve with a large enough effect in the main read-out, with a control signal flat; inconclusive = small, poorly fitted or top-dose-only effect, or a change in a side signal; inactive = no such curve, though single readings can be large or run the other way
CASP7 redox cat: caspase-7 inhibition with catalase present; shares compounds with Coupling enz; Caspase-7 Ac-DEVD-AFC fluorescence rate, catalase buffer; Potency, µM (doses to about 57.5 µM), most hits filed as inhibitors; 30 tested, under 10 active; AID 909; active = well fitted inhibition curve with a large enough effect in the main read-out, with a control signal flat; inconclusive = small, poorly fitted or top-dose-only effect, or a change in a side signal; inactive = no such curve, though single readings can be large or run the other way
Casp1 cysteine: counter-screen for redox active caspase-1 inhibitors: cysteine buffer. shares compounds with Coupling enz. recombinant caspase-1, fluorogenic substrate, cysteine buffer. Potency, µM (top dose mostly 57.5 µM), most hits filed as inhibitors. 60 tested, under 10 active. AID 929; active = well fitted inhibition curve with a large enough effect in the main read-out, with a control signal flat; inconclusive = small, poorly fitted or top-dose-only effect, or a change in a side signal; inactive = no such curve, though single readings can be large or run the other way
Each line names hits and unclear results; the compound was inactive in the other large screens (follow-up assays come after a bar, where shown); ! = not confirmed by another sample. Unless noted, calls follow the shape of the dose curve; as a rule, active = well fitted curve in the direction sought with a large enough effect; inconclusive = small, poorly fitted or top-dose-only effect, or another doubt; inactive = no such curve, though single readings can be large; an effect the other way counts as inactive or inconclusive.

C[C@H](N)[C@H](O)c1ccc(O)c(O)c1	JMJD2E inh 4.5µM, Sfp inh 35µM, Coupling enz -34 (no result: Tau fluor counter, Tau ThT inhib, Tau fibril FP) | Sfp PPTase conf inconclusive | Sfp gel assay 74µM
COc1cc2c(cc1O)-c1c(O)c(OC)cc3c1[C@H](C2)N(C)CC3	Tau fluor counter inconclusive, JMJD2E inh inconclusive, Tau ThT inhib 28µM, Tau fibril FP inconclusive, Sfp inh inconclusive | CASP1 inh CRC inactive | CASP7 inh CRC inactive | CASP7 redox cys inactive | Casp1 cysteine inactive
O=C(O)/C=C(\CC(=O)O)C(=O)O	JMJD2E inh inconclusive
O=C(O)c1ccccc1N=Nc1c(O)[nH]c(=O)[nH]c1=O	none
CC[C@H](C)[C@H](NC(=O)[C@H](CCCN=C(N)N)NC(=O)[C@H](CCCN=C(N)N)NC(=O)[C@H](CC(C)C)NC(=O)[C@H](Cc1ccccc1)NC(=O)CNC(=O)CNC(=O)[C@@H](N)Cc1ccc(O)cc1)C(=O)N[C@@H](CCCN=C(N)N)C(=O)N1CCC[C@H]1C(=O)N[C@@H](CCCCN)C(=O)N[C@@H](CC(C)C)C(=O)N[C@@H](CCCCN)C(=O)O	Sfp inh inconclusive (no result: JMJD2E inh)
CC(C)c1cc2c(c(O)c1O)[C@@]1(C(=O)O)CCCC(C)(C)[C@@H]1CC2	Tau fluor counter inconclusive, Tau ThT inhib 14µM, Tau fibril FP inconclusive, Sfp inh 1.4µM, Coupling enz -43 (no result: JMJD2E inh) | Sfp PPTase conf 2.6µM | Sfp gel assay inactive
CC(C)Nc1ccc(Nc2ccccc2)cc1	Sfp inh 8.9µM (no result: Tau fluor counter, JMJD2E inh, Tau ThT inhib, Tau fibril FP, Coupling enz) | Sfp PPTase conf 11µM | Sfp gel assay inconclusive
O=C(COc1ccccc1)N1CCN(C2CCCC2)CC1	JMJD2E inh inconclusive
O=C1C2CC=CCC2C(=O)N1SC(Cl)(Cl)Cl (stereo not given)	Sfp inh 6.3µM (no result: Tau fluor counter, JMJD2E inh, Tau ThT inhib, Tau fibril FP, Coupling enz) | Sfp PPTase conf 9.4µM | Sfp gel assay 6.2µM
CC(=O)C1=C(C)OC(N)=C(C(=O)OC(C)C)C12C(=O)Nc1ccccc12 (stereo not given)	Tau ThT inhib inconclusive
CCOC(=O)C1=CC(=C2C(=O)N(CC)C(=S)N(CC)C2=O)c2ccccc2O1	Tau ThT inhib inconclusive, Tau fibril FP inconclusive, Sfp inh 50µM | Sfp PPTase conf 59µM | Sfp gel assay inactive
C[C@]1(C(=O)O)CCC[C@]2(C)c3cc(O)ccc3CC[C@@H]12	none
O=S(=O)(c1ccc(Cl)cc1)c1cc(Cl)c(Cl)cc1Cl	none (no result: Tau fluor counter, JMJD2E inh, Tau ThT inhib, Tau fibril FP)
Cn1ncnc2c(=O)n(C)c(=O)nc1-2	JMJD2E inh 4µM, Tau ThT inhib 11µM, Tau fibril FP inconclusive, Sfp inh inconclusive, Coupling enz -94 | Casp1 catalase 1.1µM | CASP1 inh CRC 2µM | CASP7 inh CRC 4µM | CASP7 redox cys inactive | CASP7 redox cat inconclusive | Casp1 cysteine inactive
C[C@]12Cc3cn4c(nc3C=C1CC[C@H]1[C@@H]2CC[C@@]2(C)[C@H]1CC[C@@]2(O)C#N)nc1ccccc14	none (no result: Tau fluor counter, JMJD2E inh, Tau ThT inhib, Tau fibril FP, Sfp inh, Coupling enz) | CASP1 inh CRC inconclusive | CASP7 inh CRC inconclusive | CASP7 redox cys inconclusive | Casp1 cysteine inconclusive
CCN1C(=O)C(=C2C=C(C)OC(C)=C2)C(=O)N(CC)C1=S	none
Cc1cccc(N2CCc3c2nc2ccccc2c3N)c1	Tau fluor counter inconclusive, JMJD2E inh inconclusive, Tau ThT inhib inconclusive, Sfp inh 28µM, Coupling enz -34! | Sfp PPTase conf 26µM | Sfp gel assay inactive
